Records with an inconclusive call do not appear. The call rests on the fitted dose curve; in most records, active means well fitted curve in either direction with a large enough effect (not every such curve was filed as active); inconclusive means small, poorly fitted or top-dose-only effect, or another doubt; inactive means flat fitted curve, though single readings scatter.
Assay: AP1 Signaling Pathway (AID 357)
Conditions: ME-180 (cervical carcinoma) AP-1-bla reporter, EGF-induced, beta-lactamase ratio, 5 h; at 7.69 µM (top of the series) unless noted
How it was run: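 A ratiometric CCF4 readout (405 nm excitation; 460 and 530 nm emission) quantified AP-1-driven beta-lactamase in ME-180 cells after 5 h with compound and EC50 EGF; AC50 values were derived for activators and inhibitors.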
On the % scale 0 is the no-effect control and ±100 the full control effect.

Activity change, negative = inhibition, inactive:
Cc1nc2cnc(Oc3cccc(Cl)c3)nc2n(C2CC2)c1=O -22.3%
CNc1ncncc1-c1ccccc1C(F)(F)F 2.43%
CC(=O)NCCNc1nc(-c2ccc(C(=O)N(C)C)cc2)nc2ccccc12 3.64%
COc1ccc(CNc2ccnc(-c3ccc(C(=O)N(C)C)cc3)n2)c(OC)c1 -20%
Clc1ccccc1-c1cc(NCCN2CCOCC2)ncn1 1.17%
COc1ccc(CNc2cc(-c3cccnc3)ncn2)c(OC)c1 -14.6%
CCNc1ncc2nc(-c3ccc(OC)cc3)c(=O)n(CCC#N)c2n1 -5.2%
FC(F)(F)c1ccccc1-c1cncnc1NCc1cccnc1 -13.4%
COc1ncc2nc(-c3cn(C)c4ccccc34)c(=O)n(C)c2n1 4.21%
CN(C)C(=O)c1ccc(-c2cncnc2NCc2ccccc2)cc1 8.88%
COc1ccc(-n2c(=O)c(CCc3ccccc3)nc3cncnc32)cc1 -15.2%
Cc1nc2cnc(N(C)C)nc2n(-c2ccccc2)c1=O -7.75%
COc1ccccc1CNc1ncncc1-c1ccc(C(=O)N(C)C)cc1 -10.9%
COc1ccc(CNc2ncncc2-c2ccccc2C(F)(F)F)c(OC)c1 -23.4%
COCCn1c(=O)c(-c2cccc(C#N)c2)nc2cnc(N3CCOCC3)nc21 -16.2%
CNc1ncncc1-c1ccccc1C 7.16%
O=c1cnc2cnc(Oc3ccccc3)nc2n1C1CC1 -14%

Source: PubChem BioAssay (NCATS)
